Measurements from article PMC7862700, “An all-to-all approach to the identification of sequence-specific readers for epigenetic DNA modifications on cytosine”.

Assays:
Assay in all cases: DAPPL (digital affinity profiling via proximity ligation, sequencing); 10 mM Tris-HCl pH 7.5, 50 mM NaCl, 1 mM DTT, 4% glycerol, room temperature, 30 min; GST-TFs on glutathione beads, 16-mer random dsDNA library, 0.1% formaldehyde crosslink after washing; high values mean tight binding
[1] = molecular target: T1, FLI1 (Homo sapiens, UniProt Q01543 1-452); conditions: protein: recombinant; tags: N-terminal GST; dsDNA, one strand shown
T1 sequence: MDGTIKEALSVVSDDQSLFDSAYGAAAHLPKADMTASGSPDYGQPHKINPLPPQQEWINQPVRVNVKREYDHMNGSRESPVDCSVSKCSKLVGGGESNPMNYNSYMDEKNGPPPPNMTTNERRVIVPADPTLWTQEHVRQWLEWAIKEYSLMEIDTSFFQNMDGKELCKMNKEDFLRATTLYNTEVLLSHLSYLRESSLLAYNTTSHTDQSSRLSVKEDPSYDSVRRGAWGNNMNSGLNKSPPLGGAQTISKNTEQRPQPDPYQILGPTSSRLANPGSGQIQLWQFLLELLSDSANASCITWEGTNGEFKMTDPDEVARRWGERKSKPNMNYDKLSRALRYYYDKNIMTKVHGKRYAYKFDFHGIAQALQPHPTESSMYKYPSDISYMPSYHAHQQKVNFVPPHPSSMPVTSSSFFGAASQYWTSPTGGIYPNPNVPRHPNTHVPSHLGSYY
In short: (§1)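 After expression in yeast as GST fusions, human transcription factors were bound to glutathione beads, DNA-barcoded and mixed with a tag-only sample. The pools were incubated with 200 nmole of a 16-mer random double-stranded DNA library in Tris/NaCl/DTT/glycerol buffer (30 min, room temperature), washed and crosslinked with 0.1% formaldehyde. Proximity ligation with BsaI/T4 ligase ran for 1 h at 37 °C, before PCR amplification and sequencing on an Illumina NextSeq500. Binding signal is a hexamer's read frequency for a factor divided by its frequency for the tag-only sample.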

[2] = molecular target: T2, ELK1 (Homo sapiens, UniProt P19419 1-428); conditions: protein: recombinant; tags: N-terminal GST; dsDNA, one strand shown
T2 sequence: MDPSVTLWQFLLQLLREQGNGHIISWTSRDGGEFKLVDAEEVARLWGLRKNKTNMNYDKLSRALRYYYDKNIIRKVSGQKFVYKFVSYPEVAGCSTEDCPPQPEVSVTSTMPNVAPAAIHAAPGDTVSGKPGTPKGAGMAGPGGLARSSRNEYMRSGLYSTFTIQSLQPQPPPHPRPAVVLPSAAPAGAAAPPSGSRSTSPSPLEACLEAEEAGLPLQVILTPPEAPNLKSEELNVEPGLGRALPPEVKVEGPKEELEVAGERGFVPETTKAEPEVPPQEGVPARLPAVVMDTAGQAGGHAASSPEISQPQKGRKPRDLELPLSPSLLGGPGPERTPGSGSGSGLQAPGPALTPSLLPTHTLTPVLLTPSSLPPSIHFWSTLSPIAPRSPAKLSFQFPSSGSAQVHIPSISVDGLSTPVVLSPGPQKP
In short: as §1

[3] = molecular target: T3, GABPA (Homo sapiens, UniProt Q06546 1-454); conditions: protein: recombinant; tags: N-terminal GST; dsDNA, one strand shown
T3 sequence: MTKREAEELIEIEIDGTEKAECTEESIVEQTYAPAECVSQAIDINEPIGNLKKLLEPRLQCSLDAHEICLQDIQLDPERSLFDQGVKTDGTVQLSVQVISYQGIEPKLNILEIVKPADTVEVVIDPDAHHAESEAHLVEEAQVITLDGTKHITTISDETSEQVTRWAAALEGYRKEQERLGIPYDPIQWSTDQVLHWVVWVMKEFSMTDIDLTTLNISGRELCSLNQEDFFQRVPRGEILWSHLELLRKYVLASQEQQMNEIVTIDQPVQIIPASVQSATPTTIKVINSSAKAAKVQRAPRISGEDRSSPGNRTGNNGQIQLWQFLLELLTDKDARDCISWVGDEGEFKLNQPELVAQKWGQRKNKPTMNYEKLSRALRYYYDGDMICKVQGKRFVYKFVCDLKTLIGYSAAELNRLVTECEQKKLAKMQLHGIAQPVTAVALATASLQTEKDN
In short: as §1

[4] = molecular target: T4, ERG (Homo sapiens, UniProt P11308 1-479); conditions: protein: recombinant; tags: N-terminal GST; dsDNA, one strand shown
T4 sequence: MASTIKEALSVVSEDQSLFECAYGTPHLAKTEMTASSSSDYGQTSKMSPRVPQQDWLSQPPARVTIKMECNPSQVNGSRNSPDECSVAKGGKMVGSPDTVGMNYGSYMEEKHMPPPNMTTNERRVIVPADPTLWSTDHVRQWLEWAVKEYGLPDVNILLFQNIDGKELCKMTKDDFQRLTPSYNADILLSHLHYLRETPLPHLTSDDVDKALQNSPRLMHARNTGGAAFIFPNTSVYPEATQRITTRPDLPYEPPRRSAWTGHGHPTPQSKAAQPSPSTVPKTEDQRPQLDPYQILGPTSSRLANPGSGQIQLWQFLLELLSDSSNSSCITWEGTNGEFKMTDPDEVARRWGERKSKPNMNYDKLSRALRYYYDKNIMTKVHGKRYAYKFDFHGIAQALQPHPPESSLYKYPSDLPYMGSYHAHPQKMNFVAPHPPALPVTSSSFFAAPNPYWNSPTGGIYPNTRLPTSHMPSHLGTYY
In short: as §1

[5] = molecular target: ELF1 (Homo sapiens, UniProt P32519 1-619); conditions: protein: recombinant; tags: N-terminal GST; dsDNA, one strand shown
ELF1, sequence (P32519 whole entry): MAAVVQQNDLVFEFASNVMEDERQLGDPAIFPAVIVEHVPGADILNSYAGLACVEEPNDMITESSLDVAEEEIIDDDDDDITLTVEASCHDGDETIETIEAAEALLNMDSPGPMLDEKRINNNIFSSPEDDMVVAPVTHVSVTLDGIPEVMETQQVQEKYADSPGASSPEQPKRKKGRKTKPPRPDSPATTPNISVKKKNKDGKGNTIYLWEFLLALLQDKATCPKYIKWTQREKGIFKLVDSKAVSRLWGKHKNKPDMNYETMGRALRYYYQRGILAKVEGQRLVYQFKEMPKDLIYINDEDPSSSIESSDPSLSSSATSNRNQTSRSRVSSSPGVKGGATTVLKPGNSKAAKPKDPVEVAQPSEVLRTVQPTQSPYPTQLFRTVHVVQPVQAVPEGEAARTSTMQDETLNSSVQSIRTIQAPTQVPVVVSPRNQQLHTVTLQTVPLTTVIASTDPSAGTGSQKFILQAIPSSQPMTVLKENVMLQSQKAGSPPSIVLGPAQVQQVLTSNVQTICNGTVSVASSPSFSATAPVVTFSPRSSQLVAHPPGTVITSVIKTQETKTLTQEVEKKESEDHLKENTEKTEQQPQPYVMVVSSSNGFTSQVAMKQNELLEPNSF
In short: as §1

[6] = molecular target: T5, EHF (Homo sapiens, UniProt Q9NZC4 1-300); conditions: protein: recombinant; tags: N-terminal GST; dsDNA, one strand shown
T5 sequence: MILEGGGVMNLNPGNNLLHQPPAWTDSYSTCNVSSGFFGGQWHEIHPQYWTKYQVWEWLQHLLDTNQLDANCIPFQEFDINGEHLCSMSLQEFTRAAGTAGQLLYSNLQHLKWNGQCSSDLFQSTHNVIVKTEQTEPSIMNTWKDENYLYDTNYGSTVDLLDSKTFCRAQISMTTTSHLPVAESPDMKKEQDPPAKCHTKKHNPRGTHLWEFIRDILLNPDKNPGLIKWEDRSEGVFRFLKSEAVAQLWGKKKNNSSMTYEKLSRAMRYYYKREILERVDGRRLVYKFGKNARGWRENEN
In short: as §1

[7] = molecular target: SPI1 (Homo sapiens, UniProt P17947 1-270); conditions: protein: recombinant; tags: N-terminal GST; dsDNA, one strand shown
In short: as §1

[8] = molecular target: SPIB (Homo sapiens, UniProt Q01892 1-262); conditions: protein: recombinant; tags: N-terminal GST; dsDNA, one strand shown
SPIB, sequence (Q01892 whole entry): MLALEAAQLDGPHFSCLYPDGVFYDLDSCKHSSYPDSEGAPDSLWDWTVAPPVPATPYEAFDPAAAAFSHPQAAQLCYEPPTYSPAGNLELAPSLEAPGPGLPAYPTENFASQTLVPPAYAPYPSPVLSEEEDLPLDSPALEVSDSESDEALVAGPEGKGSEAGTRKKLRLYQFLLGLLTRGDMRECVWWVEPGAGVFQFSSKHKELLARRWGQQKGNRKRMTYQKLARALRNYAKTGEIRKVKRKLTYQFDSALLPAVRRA
In short: as §1

[9] = molecular target: T6, ELK3 (Homo sapiens, UniProt P41970 1-407); conditions: protein: recombinant; tags: N-terminal GST; dsDNA, one strand shown
T6 sequence: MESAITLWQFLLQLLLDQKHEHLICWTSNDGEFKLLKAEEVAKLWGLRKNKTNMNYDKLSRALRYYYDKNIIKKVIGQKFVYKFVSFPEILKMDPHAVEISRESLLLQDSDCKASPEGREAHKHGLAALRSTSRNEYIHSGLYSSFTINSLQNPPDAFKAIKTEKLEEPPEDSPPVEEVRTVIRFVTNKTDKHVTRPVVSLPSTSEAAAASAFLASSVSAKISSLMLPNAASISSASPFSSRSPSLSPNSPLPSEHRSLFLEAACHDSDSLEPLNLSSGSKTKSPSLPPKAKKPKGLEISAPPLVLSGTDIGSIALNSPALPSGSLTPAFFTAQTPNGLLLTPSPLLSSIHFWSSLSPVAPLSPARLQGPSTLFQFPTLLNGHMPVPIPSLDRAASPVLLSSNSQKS
In short: as §1

[10] = molecular target: T7, FEV (Homo sapiens, UniProt Q99581 1-238); conditions: protein: recombinant; tags: N-terminal GST; dsDNA, one strand shown
T7 sequence: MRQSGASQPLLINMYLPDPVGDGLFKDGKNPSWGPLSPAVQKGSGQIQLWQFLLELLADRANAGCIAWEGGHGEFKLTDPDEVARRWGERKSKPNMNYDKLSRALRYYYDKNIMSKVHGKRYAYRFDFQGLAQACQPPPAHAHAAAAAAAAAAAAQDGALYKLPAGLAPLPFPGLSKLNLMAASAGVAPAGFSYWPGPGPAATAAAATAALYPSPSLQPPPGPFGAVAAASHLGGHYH
In short: as §1

[11] = molecular target: ETV5 (Homo sapiens, UniProt P41161 1-510); conditions: protein: recombinant; tags: N-terminal GST; dsDNA, one strand shown
ETV5, sequence (P41161 whole entry): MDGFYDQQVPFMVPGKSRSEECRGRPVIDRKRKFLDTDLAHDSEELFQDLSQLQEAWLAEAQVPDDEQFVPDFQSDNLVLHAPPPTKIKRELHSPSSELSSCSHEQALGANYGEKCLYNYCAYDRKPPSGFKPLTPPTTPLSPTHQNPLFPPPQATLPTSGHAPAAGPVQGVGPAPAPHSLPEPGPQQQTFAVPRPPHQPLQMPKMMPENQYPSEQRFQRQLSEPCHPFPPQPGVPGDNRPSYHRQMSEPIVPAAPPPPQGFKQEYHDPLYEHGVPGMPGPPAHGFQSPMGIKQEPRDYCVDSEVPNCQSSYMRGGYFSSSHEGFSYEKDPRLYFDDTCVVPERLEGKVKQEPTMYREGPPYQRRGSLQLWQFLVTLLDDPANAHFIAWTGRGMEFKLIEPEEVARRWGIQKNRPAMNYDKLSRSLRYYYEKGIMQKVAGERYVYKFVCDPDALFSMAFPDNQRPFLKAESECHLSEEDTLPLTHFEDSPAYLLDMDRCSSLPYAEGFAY
In short: as §1

[12] = molecular target: HSF1 (Homo sapiens, UniProt Q00613 1-529); conditions: protein: recombinant; tags: N-terminal GST; chain copies: 3; dsDNA, one strand shown
HSF1, sequence (Q00613 whole entry): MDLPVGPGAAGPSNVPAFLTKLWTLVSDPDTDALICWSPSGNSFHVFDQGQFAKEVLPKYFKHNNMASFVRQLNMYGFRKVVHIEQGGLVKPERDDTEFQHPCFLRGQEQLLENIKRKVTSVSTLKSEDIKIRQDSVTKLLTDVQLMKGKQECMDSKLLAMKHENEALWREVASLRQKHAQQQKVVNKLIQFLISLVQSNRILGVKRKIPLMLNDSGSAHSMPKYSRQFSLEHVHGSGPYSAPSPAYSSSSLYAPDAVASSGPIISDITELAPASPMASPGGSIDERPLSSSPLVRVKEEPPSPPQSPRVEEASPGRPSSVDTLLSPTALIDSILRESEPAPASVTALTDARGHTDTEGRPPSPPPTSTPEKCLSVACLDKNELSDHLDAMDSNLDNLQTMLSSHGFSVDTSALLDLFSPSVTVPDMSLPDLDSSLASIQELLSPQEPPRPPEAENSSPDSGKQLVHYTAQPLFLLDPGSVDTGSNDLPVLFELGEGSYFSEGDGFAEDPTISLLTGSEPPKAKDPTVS
In short: as §1

[13] = molecular target: T8, SPIC (Homo sapiens, UniProt Q8N5J4 1-248); conditions: protein: recombinant; tags: N-terminal GST; dsDNA, one strand shown
T8 sequence: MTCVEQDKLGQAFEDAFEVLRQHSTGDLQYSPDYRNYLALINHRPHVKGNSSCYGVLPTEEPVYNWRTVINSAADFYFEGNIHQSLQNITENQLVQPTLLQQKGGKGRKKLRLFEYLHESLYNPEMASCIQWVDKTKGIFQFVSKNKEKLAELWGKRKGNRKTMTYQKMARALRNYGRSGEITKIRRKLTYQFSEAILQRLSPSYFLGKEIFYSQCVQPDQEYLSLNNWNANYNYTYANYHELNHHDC
In short: as §1

[14] = molecular target: ELF4 (Homo sapiens, UniProt Q99607 1-663); conditions: protein: recombinant; tags: N-terminal GST; dsDNA, one strand shown
ELF4, sequence (Q99607 whole entry): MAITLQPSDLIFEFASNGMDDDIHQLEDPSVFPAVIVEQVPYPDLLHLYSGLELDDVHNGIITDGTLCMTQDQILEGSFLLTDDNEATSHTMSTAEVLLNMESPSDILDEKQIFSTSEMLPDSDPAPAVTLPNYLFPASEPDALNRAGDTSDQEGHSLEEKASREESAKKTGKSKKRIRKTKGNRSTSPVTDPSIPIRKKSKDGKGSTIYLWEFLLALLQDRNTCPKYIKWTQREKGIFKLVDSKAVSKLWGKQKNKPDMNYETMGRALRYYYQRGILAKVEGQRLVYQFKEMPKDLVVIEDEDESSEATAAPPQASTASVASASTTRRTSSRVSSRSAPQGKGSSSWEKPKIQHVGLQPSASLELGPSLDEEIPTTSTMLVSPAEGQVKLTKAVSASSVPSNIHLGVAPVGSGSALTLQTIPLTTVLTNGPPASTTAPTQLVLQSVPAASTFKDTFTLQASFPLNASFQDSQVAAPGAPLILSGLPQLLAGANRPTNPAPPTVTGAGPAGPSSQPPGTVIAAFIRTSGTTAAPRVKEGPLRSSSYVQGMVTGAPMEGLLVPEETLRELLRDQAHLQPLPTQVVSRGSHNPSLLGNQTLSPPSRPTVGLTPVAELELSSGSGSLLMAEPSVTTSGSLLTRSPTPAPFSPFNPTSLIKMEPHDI
In short: as §1

[15] = molecular target: T9, ELK4 (Homo sapiens, UniProt P28324-2 1-405); conditions: protein: recombinant; tags: N-terminal GST; dsDNA, one strand shown
T9 sequence: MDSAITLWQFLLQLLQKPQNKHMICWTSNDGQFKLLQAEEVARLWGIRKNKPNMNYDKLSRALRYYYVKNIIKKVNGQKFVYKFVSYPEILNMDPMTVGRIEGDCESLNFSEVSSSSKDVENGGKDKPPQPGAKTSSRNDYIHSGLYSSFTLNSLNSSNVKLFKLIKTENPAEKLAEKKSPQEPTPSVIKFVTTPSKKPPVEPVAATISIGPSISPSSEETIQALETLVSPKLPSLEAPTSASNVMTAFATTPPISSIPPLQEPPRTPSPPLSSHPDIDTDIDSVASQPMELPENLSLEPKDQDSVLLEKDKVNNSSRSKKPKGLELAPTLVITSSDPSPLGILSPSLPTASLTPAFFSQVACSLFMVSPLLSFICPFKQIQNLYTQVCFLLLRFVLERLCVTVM
In short: as §1

[16] = molecular target: T10, ETV2 (Homo sapiens, UniProt O00321 1-342); conditions: protein: recombinant; tags: N-terminal GST; dsDNA, one strand shown
T10 sequence: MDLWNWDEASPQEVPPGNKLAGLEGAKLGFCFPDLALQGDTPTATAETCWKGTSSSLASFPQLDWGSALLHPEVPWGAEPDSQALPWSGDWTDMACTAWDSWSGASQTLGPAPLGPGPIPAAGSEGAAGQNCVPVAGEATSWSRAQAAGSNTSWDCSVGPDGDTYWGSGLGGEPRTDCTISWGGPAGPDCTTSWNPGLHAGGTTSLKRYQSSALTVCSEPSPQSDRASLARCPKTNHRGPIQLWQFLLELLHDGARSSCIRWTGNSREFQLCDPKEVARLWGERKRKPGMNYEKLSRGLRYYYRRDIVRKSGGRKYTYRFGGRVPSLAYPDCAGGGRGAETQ
In short: as §1

[17] = molecular target: T11, ELF3 (Homo sapiens, UniProt P78545 1-371); conditions: protein: recombinant; tags: N-terminal GST; dsDNA, one strand shown
T11 sequence: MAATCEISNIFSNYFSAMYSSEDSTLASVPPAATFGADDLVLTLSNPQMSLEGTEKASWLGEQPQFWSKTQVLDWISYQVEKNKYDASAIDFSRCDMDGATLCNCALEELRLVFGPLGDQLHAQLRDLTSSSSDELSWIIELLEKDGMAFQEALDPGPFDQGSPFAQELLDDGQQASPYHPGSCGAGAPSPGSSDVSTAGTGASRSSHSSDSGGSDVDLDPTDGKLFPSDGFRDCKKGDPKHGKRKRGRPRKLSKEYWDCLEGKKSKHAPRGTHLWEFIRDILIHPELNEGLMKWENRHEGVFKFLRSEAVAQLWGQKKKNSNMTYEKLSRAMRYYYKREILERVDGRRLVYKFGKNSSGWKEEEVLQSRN
In short: as §1

[18] = molecular target: CRX (Homo sapiens, UniProt O43186 1-299); conditions: protein: recombinant; tags: N-terminal GST; dsDNA, one strand shown
CRX, sequence (O43186 whole entry): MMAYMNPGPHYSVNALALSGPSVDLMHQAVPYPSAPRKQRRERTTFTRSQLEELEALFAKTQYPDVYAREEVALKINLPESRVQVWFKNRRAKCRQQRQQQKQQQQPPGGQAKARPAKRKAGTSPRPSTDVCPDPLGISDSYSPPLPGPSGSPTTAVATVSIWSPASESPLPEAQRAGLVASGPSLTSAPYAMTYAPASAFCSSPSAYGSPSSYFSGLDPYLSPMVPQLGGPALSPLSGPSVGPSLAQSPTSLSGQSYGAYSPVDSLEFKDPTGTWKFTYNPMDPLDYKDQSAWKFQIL
In short: as §1

[19] = molecular target: ETV1 (Homo sapiens, UniProt P50549 1-477); conditions: protein: recombinant; tags: N-terminal GST; dsDNA, one strand shown
ETV1, sequence (P50549 whole entry): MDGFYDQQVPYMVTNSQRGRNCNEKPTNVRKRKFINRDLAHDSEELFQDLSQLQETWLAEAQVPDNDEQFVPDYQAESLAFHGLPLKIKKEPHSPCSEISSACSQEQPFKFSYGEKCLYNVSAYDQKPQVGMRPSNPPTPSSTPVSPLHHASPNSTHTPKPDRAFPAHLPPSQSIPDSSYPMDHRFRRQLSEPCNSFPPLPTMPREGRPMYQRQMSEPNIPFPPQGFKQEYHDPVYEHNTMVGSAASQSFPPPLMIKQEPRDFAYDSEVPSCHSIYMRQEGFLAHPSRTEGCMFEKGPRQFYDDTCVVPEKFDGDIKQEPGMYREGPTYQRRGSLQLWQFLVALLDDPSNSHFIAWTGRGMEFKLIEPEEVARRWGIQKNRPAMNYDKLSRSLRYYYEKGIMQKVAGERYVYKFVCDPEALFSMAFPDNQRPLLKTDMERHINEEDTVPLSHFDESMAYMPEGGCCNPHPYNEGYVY
In short: as §1

For ACTTGT, the binding signal [1] was 1.27 fold enrichment (6-mer frequency, TF over GST control), the binding signal [2] was 1.35 fold enrichment (6-mer frequency, TF over GST control) and the binding signal [3] was 1.29 fold enrichment (6-mer frequency, TF over GST control). For the same sequence, the binding signal [4] was 1.15 fold enrichment (6-mer frequency, TF over GST control), the binding signal [5] was 1.29 fold enrichment (6-mer frequency, TF over GST control) and the binding signal [6] was 1.31 fold enrichment (6-mer frequency, TF over GST control). The binding signal [7] was 1.3 fold enrichment (6-mer frequency, TF over GST control), the binding signal [8] was 1.45 fold enrichment (6-mer frequency, TF over GST control) and the binding signal [9] was 1.31 fold enrichment (6-mer frequency, TF over GST control). The binding signal [10] was 1.28 fold enrichment (6-mer frequency, TF over GST control), the binding signal [11] was 1.21 fold enrichment (6-mer frequency, TF over GST control) and the binding signal [12] was 1.12 fold enrichment (6-mer frequency, TF over GST control). For the same sequence, the binding signal [13] was 1.08 fold enrichment (6-mer frequency, TF over GST control), the binding signal [14] was 1.37 fold enrichment (6-mer frequency, TF over GST control) and the binding signal [15] was 1.36 fold enrichment (6-mer frequency, TF over GST control). For the same sequence, the binding signal [16] was 1.31 fold enrichment (6-mer frequency, TF over GST control), the binding signal [17] was 1.16 fold enrichment (6-mer frequency, TF over GST control) and the binding signal [18] was 1.1 fold enrichment (6-mer frequency, TF over GST control). The binding signal [19] was 1.29 fold enrichment (6-mer frequency, TF over GST control).
